Activity calls are given as the source filed them. How the source made its calls: active means hit-call score of the fitted dose curve at least 0.9, where 1 is the maximum; inactive means score below 0.9.

As usually defined, the AC50 is the concentration at which the activity in the assay is half-maximal.

Conditions in all cases: mRNA level, 48 h; actives raise or lower the signal
Read-out in test [1]: Bcl-2 (BID) gene, BID (gene 637)
Kind of test: LTEA_HepaRG_BID: Life Technologies and Expression Analysis (LTEA) Assay for Bcl-2 (BID) gene using HepaRG (AID 2283476). In short, it runs like this: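 Duplicate 48 h treatments of HepaRG cells in serum-free induction medium spanned 100 uM downward in half-log steps, 0.5% DMSO. Transcript change quantified by qRT-PCR against three housekeeping genes, fitted up or down versus DMSO.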

Read-out in test [2]: Caspase-3 (Homo sapiens) (UniProt P42574)
Kind of test: LTEA_HepaRG_CASP3: Life Technologies and Expression Analysis (LTEA) Assay for cysteine-aspartic acid protease (CASP3) using HepaRG (AID 2283477). In short, it runs like this:
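Expression of CASP3 was quantified by TaqMan qRT-PCR against three housekeeping genes (ACTB, GAPDH, POLR2A), bidirectionally versus 0.5% DMSO. HepaRG cultures received compounds in duplicate, top 100 uM with half-log steps, for 48 h in serum-free induction medium.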

Read-out in test [3]: Cytochrome P450 (CYP24A1), CYP24A1 (gene 1591)
Description: LTEA_HepaRG_CYP24A1: Life Technologies and Expression Analysis (LTEA) Assay for Cytochrome P450 (CYP24A1) using HepaRG (AID 2283478). In short, it runs like this:
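mRNA of CYP24A1 quantified by TaqMan qRT-PCR (ACTB/GAPDH/POLR2A normalization) after 48 h chemical exposure of HepaRG cells, top concentration 100 uM, half-log steps, 0.5% DMSO vehicle, duplicates. Curves fitted bidirectionally against DMSO baseline.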

Read-out in test [4]: Cytochrome P450 (CYP1A2), CYP1A2 (gene 1544)
Description: LTEA_HepaRG_CYP1A2: Life Technologies and Expression Analysis (LTEA) Assay for Cytochrome P450 (CYP1A2) using HepaRG (AID 2283479). Summed up: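 CYP1A2 transcript measured by TaqMan qRT-PCR against three housekeeping genes after 48-hour chemical exposure of HepaRG cells. Eight-point half-log series topping at 100 uM in 0.5% DMSO, duplicates; gain or loss fitted relative to vehicle.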

Read-out in test [5]: cysteine-aspartic acid protease (CASP8), CASP8 (gene 841)
Kind of test: LTEA_HepaRG_CASP8: Life Technologies and Expression Analysis (LTEA) Assay for cysteine-aspartic acid protease (CASP8) using HepaRG (AID 2283480). In short, it runs like this:
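CASP8 transcript measured by TaqMan qRT-PCR with ACTB/GAPDH/POLR2A normalization, after 48 h chemical exposure of HepaRG cells in serum-free induction medium. Eight concentrations, top 100 uM, half-log steps, 0.5% DMSO vehicle; fits in both directions versus DMSO.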

Read-out in test [6]: Cytochrome P450 (CYP2B6), CYP2B6 (gene 1555)
Description: LTEA_HepaRG_CYP2B6: Life Technologies and Expression Analysis (LTEA) Assay for Cytochrome P450 (CYP2B6) using HepaRG (AID 2283481). In short, it runs like this:
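CYP2B6 transcript level quantified by qRT-PCR against three housekeeping genes, fitted bidirectionally relative to DMSO. HepaRG cultures received chemicals for 48 h, 8-point half-log series from 100 uM in 0.5% DMSO, duplicate wells, serum-free induction medium.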

Read-out in test [7]: Cytochrome P450 2C19 (Homo sapiens) (UniProt P33261)
Kind of test: LTEA_HepaRG_CYP2C19: Life Technologies and Expression Analysis (LTEA) Assay for CYP2C19 using HepaRG (AID 2283482). In short, it runs like this: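 CYP2C19 transcript levels by qRT-PCR, normalized to three housekeeping genes, in HepaRG cells after 48 h chemical exposure. Eight-point half-log series topping at 100 uM, 0.5% DMSO vehicle. Increases and decreases both fitted against DMSO.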

Read-out in test [8]: CYP2C8 (gene 1558)
Kind of test: LTEA_HepaRG_CYP2C8: Life Technologies and Expression Analysis (LTEA) Assay for CYP2C8 using HepaRG (AID 2283483). Summed up: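 CYP2C8 expression measured by TaqMan qRT-PCR and normalized to three housekeeping genes. HepaRG cultures were treated for 48 h with an eight-point half-log series topping at 100 uM, vehicle 0.5% DMSO, duplicates; fitted both directions against DMSO.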

Read-out in test [9]: CYP2C9 (gene 1559)
Kind of test: LTEA_HepaRG_CYP2C9: Life Technologies and Expression Analysis (LTEA) Assay for CYP2C9 using HepaRG (AID 2283484). Summed up:
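CYP2C9 transcript level, quantified by TaqMan qRT-PCR against three housekeeping genes, was fitted bidirectionally relative to 0.5% DMSO. HepaRG cultures were treated 48 h, in duplicate, at eight half-log concentrations topping at 100 uM.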

Read-out in test [10]: CYP2E1 (gene 1571)
Kind of test: LTEA_HepaRG_CYP2E1: Life Technologies and Expression Analysis (LTEA) Assay for CYP2E1 using HepaRG (AID 2283485). Summed up: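 CYP2E1 transcript measured by Fluidigm qRT-PCR against three housekeeping genes in human HepaRG cells treated 48 h (top 100 uM, half-log steps, 0.5% DMSO vehicle). Gain or loss fitted relative to DMSO baseline.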

Read-out in test [11]: CYP4A11 (gene 1579)
Kind of test: LTEA_HepaRG_CYP4A11: Life Technologies and Expression Analysis (LTEA) Assay for CYP4A11 using HepaRG (AID 2283486). In short, it runs like this: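 Readout is CYP4A11 transcript level by qRT-PCR, normalized to three housekeeping genes and fitted bidirectionally against 0.5% DMSO. Human HepaRG cells were treated 48 h, in duplicate, with an 8-point half-log series topping at 100 uM.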

Read-out in test [12]: Cytochrome P450 3A4 (Homo sapiens) (UniProt P08684)
Description: LTEA_HepaRG_CYP3A4: Life Technologies and Expression Analysis (LTEA) Assay for CYP3A4 using HepaRG (AID 2283487). In short, it runs like this: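 HepaRG, 48 h exposure, 8-pt CRC from 100 uM (half-log), 0.5% DMSO, duplicates; serum-free induction medium. Readout: CYP3A4 mRNA, qRT-PCR, ACTB/GAPDH/POLR2A normalization. Bidirectional fit vs DMSO.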

Read-out in test [13]: Pro-epidermal growth factor (Homo sapiens) (UniProt P01133)
Description: LTEA_HepaRG_EGF: Life Technologies and Expression Analysis (LTEA) Assay for Epidermal growth factor (EGF) using HepaRG (AID 2283489). In short, it runs like this: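 EGF transcript measured by Fluidigm TaqMan qRT-PCR with three housekeeping genes for normalization, 48 h after dosing HepaRG cultures in duplicate (top 100 uM, half-log steps, 0.5% DMSO vehicle). Gain or loss relative to DMSO fitted.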

Read-out in test [14]: Early growth response protein 1 (EGR1) transcription factor, EGR1 (gene 1958)
Kind of test: LTEA_HepaRG_EGR1: Life Technologies and Expression Analysis (LTEA) Assay for Early growth response protein 1 (EGR1) transcription factor using HepaRG (AID 2283490). Summed up: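 EGR1 transcript levels quantified by qRT-PCR (Fluidigm arrays) against three housekeeping genes after 48 h chemical exposure of HepaRG cells. Eight-point half-log series topping at 100 uM, 0.5% DMSO vehicle, analyzed for gain or loss.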

Read-out in test [15]: Ezrin (EZR), EZR (gene 7430)
Description: LTEA_HepaRG_EZR: Life Technologies and Expression Analysis (LTEA) Assay for Ezrin (EZR) using HepaRG (AID 2283491). Summed up: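 Read-out is EZR transcript level by qRT-PCR, normalized to three housekeeping genes and fitted bidirectionally against the DMSO control. Human HepaRG cells received test chemicals for 48 h at eight half-log concentrations up to 100 uM in 0.5% DMSO.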

Read-out in test [16]: Cytochrome P450 3A7 (Homo sapiens) (UniProt P24462)
Kind of test: LTEA_HepaRG_CYP3A7: Life Technologies and Expression Analysis (LTEA) Assay for CYP3A7 using HepaRG (AID 2283492). Summed up:
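CYP3A7 transcript measured by qRT-PCR (ACTB, GAPDH, POLR2A normalization) after 48 h chemical exposure of HepaRG cells in duplicate. Eight half-log concentrations, maximum 100 uM, 0.5% DMSO vehicle; bidirectional curve fitting against DMSO baseline.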

Read-out in test [17]: CYP3A5 (gene 1577)
Description: LTEA_HepaRG_CYP3A5: Life Technologies and Expression Analysis (LTEA) Assay for CYP3A5 using HepaRG (AID 2283493). In short, it runs like this: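 mRNA levels were quantified by qRT-PCR on Fluidigm arrays and normalized to three housekeeping genes. Differentiated HepaRG cells received 48 h exposure (top 100 uM, half-log steps, 0.5% DMSO vehicle, duplicate); bidirectional fitting versus DMSO.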

Read-out in test [18]: Fatty Acid-Binding Protein 1 (FABP1), FABP1 (gene 2168)
Description: LTEA_HepaRG_FABP1: Life Technologies and Expression Analysis (LTEA) Assay for Fatty Acid-Binding Protein 1 (FABP1) using HepaRG (AID 2283494). Summed up:
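FABP1 expression by TaqMan qRT-PCR, normalised to three housekeeping genes, in HepaRG cells after 48 h chemical treatment. Eight-point half-log series topping at 100 uM in 0.5% DMSO, duplicates; gain or loss fitted relative to vehicle.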

Read-out in test [19]: Cytochrome P450 4A22 (Homo sapiens) (UniProt Q5TCH4)
Description: LTEA_HepaRG_CYP4A22: Life Technologies and Expression Analysis (LTEA) Assay for Cytochrome P450 4A22 (CYP4A22) using HepaRG (AID 2283495). In short, it runs like this:
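Gene expression measured by qRT-PCR against three housekeeping genes (ACTB, GAPDH, POLR2A), with gain or loss fitted relative to 0.5% DMSO vehicle. HepaRG cultures received 48 h chemical treatment, top concentration 100 uM, half-log steps, duplicate wells.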

Read-out in test [20]: DNA damage-inducible transcript 3 (DDIT3), DDIT3 (gene 1649)
Kind of test: LTEA_HepaRG_DDIT3: Life Technologies and Expression Analysis (LTEA) Assay for DNA damage-inducible transcript 3 (DDIT3) using HepaRG (AID 2283488). In short, it runs like this: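 DDIT3 transcript was quantified by qRT-PCR with ACTB/GAPDH/POLR2A normalization after 48 h chemical treatment of differentiated HepaRG cells in 0.5% DMSO. Dosing was eight-point, half-log, top 100 uM, duplicate wells. Curves fitted bidirectionally versus DMSO.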

Cytochrome P450 2C19 (Homo sapiens), sequence (P33261 whole entry, looked up): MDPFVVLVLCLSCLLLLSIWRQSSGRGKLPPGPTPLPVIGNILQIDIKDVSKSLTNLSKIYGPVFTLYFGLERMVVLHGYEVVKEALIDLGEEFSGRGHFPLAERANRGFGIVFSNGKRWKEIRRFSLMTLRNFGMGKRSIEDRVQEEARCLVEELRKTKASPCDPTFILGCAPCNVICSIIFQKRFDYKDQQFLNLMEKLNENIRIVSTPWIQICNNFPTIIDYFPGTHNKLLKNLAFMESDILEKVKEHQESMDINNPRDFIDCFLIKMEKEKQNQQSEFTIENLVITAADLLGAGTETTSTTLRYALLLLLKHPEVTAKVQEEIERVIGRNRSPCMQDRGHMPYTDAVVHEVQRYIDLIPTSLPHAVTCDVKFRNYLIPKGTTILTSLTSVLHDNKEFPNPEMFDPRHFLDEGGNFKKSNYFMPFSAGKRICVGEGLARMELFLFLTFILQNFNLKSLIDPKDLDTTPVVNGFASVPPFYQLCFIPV
Cytochrome P450 3A4 (Homo sapiens), sequence (P08684 whole entry, looked up): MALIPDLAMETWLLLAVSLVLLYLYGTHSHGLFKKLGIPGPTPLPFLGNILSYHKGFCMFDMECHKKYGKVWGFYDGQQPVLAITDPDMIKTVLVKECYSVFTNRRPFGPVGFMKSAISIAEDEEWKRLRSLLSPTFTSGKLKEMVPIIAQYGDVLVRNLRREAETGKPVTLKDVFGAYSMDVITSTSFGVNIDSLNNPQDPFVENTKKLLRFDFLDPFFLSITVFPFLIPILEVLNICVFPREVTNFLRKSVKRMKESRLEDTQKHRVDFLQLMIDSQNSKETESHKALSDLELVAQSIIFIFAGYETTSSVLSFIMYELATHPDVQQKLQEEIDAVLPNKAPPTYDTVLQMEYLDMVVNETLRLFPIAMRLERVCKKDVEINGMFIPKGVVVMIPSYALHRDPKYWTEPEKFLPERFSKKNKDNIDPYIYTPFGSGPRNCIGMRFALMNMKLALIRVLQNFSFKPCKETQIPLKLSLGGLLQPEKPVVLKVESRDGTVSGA
Caspase-3 (Homo sapiens), sequence (P42574 whole entry, looked up): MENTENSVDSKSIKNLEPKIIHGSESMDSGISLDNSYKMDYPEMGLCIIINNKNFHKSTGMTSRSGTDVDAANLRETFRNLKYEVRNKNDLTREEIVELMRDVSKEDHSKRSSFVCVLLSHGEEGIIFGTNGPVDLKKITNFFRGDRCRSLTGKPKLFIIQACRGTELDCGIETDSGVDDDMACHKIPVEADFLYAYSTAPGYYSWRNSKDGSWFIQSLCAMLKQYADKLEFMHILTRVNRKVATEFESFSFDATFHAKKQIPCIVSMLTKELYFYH
Cytochrome P450 3A7 (Homo sapiens), sequence (P24462 whole entry, looked up): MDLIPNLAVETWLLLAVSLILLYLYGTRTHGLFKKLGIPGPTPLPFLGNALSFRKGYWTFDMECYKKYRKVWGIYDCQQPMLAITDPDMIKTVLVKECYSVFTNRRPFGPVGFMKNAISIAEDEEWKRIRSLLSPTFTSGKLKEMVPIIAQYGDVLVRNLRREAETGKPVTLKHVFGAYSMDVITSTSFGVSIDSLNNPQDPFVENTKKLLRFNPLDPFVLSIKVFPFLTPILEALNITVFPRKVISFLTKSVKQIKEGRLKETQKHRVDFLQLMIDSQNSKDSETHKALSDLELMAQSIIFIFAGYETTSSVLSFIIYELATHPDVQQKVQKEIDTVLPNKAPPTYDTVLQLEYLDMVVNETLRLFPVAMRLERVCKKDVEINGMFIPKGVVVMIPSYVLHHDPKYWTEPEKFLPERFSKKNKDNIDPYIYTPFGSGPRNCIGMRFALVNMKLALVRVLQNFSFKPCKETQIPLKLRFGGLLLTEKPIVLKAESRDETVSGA

Take `O=C(O)CC(O)C(=O)O` (stereo not drawn): the result in [1], in test [2], in test [3], in test [4], in test [5] and in test [6] was inactive. Also, the molecule was classed as inactive in test [7], in test [8], in test [9], in [10], in test [11] and in test [12]. Also, the result in [13], in test [14], in [15], in [16], in test [17] and in [18] was inactive. Besides, the outcome in test [19] was inactive.

As to `CC[C@H](C)C(=O)O[C@H]1C[C@@H](C)C=C2C=C[C@H](C)[C@H](CC[C@@H]3C[C@@H](O)CC(=O)O3)[C@H]21`, the outcome in [1], in [2], in test [3], in test [5], in [6] and in [8] was inactive. For the same molecule, the call in test [11], in test [20], in test [13], in test [14], in [15] and in [19] was inactive. Also, the AC50 was 6.18 µM (active) in test [4], 29.8 µM (active) in test [10] and 13.2 µM (active) in [18].

As for `C1=CCCC=CCCC=CCC1`, the result in [1], in test [2], in test [4], in [5], in [6] and in [7] was inactive. The outcome in test [8], in test [9], in test [10], in [11], in test [12] and in test [13] was inactive. Besides, the molecule was classed as inactive in [14], in test [15], in [16], in test [17], in [18] and in test [19].

Regarding `CC(C)CC(C)(O)C#CC(C)(O)CC(C)C` (stereo not drawn), the call in test [1], in [2], in test [3], in [4], in test [5] and in [8] was inactive. The outcome in test [9], in [14], in test [15], in test [16], in [17] and in [18] was inactive. Besides, the concentration at half-maximal activity (AC50) is 21.9 µM (active) in test [6]; 29.5 µM (active) in [7]; 64.7 µM (active) in [10]; 50 µM (active) in test [11]; 19.4 µM (active) in [12].

On to `Nc1cccc(N)c1`, for which the molecule was called inactive in test [1], in [2], in [3], in test [5], in [6] and in [7]. Further, the outcome in test [8], in test [9], in test [10], in test [11], in test [12] and in test [13] was inactive. Also, the molecule was called inactive in test [14], in test [15], in test [16], in test [17], in [18] and in test [19]. Besides, in [4], the concentration at half-maximal activity (AC50) was 33 µM (active).
